Experimental data as given in PubChem BioAssay AID1159580 (chemical genetic matrix, 2015).
In all, about 5,500 compounds went through this assay and about 2,000 (36%) were called active. Inconclusive results (about 18%) are left out. Cut-off read from the data, not from the text of the source: active = normalized growth mostly below about 0.91 (no sharp cut-off); inconclusive = no clear call, values can overlap the other calls; inactive = mostly above about 0.92. The list shows a part of the results.

Assay: chemical genetic growth profiling, strain panel (AID 1159580);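 note: tested at 20 µM; growth read once vehicle control cultures reached saturation at 30 °C; 1 = growth at the plate median or of vehicle wells; lower values mean less growth of the strain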
Settings: growth OD

Measured: normalized growth

CC(=O)O[C@H]1CC[C@@]2(C)C(=CC(=O)C3C4CCC(C(C)CCCC(C)C)[C@@]4(C)CCC32)C1 (stereo not given in full)
inactive: S. cerevisiae deletion strains, locus YAL013W, strain DEP1, active compounds read low 1.01 | S. cerevisiae deletion strains, locus YAL021C, strain ccr4, active compounds read low 0.992 | S. cerevisiae deletion strains, locus YAL026C, strain drs2, active compounds read low 1.02 | S. cerevisiae deletion strains, locus YAL030W, strain snc1, active compounds read low 0.992 | S. cerevisiae deletion strains, locus YBL061C, strain skt5, active compounds read low 0.988 | S. cerevisiae deletion strains, locus YBR009C, strain hhf1, active compounds read low 1.01 | S. cerevisiae deletion strains, locus YBR021W, strain FUR4, active compounds read low 0.999 | S. cerevisiae deletion strains, locus YBR023C, strain chs3, active compounds read low 0.985 | S. cerevisiae deletion strains, locus YBR171W, strain sec66, active compounds read low 0.996 | S. cerevisiae deletion strains, locus YBR229C, strain ROT2, active compounds read low 1 | S. cerevisiae deletion strains, locus YBR231C, strain swc5, active compounds read low 1.02 | S. cerevisiae deletion strains, locus YBR279W, strain paf1, active compounds read low 0.996 | S. cerevisiae deletion strains, locus YCL011C, strain gbp2, active compounds read low 0.994 | S. cerevisiae deletion strains, locus YCL016C, strain dcc1, active compounds read low 0.99 | S. cerevisiae deletion strains, locus YCL029C, strain bik1, active compounds read low 0.986 | S. cerevisiae deletion strains, locus YCL061C, strain MRC1, active compounds read low 1 | S. cerevisiae deletion strains, locus YCL069W, strain vba3, active compounds read low 0.997 | S. cerevisiae deletion strains, locus YCR088W, strain abp1, active compounds read low 0.995 | S. cerevisiae deletion strains, locus YDL005C, strain med2, active compounds read low 0.971 | S. cerevisiae deletion strains, locus YDL035C, strain GPR1, active compounds read low 1.02 | S. cerevisiae deletion strains, locus YDL040C, strain nat1, active compounds read low 0.991 | S. cerevisiae deletion strains, locus YDL074C, strain BRE1, active compounds read low 1.04 | S. cerevisiae deletion strains, locus YDL101C, strain DUN1, active compounds read low 1 | S. cerevisiae deletion strains, locus YDL185W, strain tfp1, active compounds read low 1.02 | S. cerevisiae deletion strains, locus YDL192W, strain arf1, active compounds read low 1 | S. cerevisiae deletion strains, locus YDR001C, strain nth1, active compounds read low 0.99 | S. cerevisiae deletion strains, locus YDR069C, strain doa4, active compounds read low 0.992 | S. cerevisiae deletion strains, locus YDR101C, strain arx1, active compounds read low 1 | S. cerevisiae deletion strains, locus YDR137W, strain rgp1, active compounds read low 1.01 | S. cerevisiae deletion strains, locus YDR150W, strain NUM1, active compounds read low 0.998 | S. cerevisiae deletion strains, locus YDR159W, strain sac3, active compounds read low 1.01 | S. cerevisiae deletion strains, locus YDR162C, strain NBP2, active compounds read low 1.01 | S. cerevisiae deletion strains, locus YDR195W, strain ref2 0.977 | S. cerevisiae deletion strains, locus YDR297W, strain sur2, active compounds read low 0.995 | S. cerevisiae deletion strains, locus YDR318W, strain mcm21, active compounds read low 0.978 | S. cerevisiae deletion strains, locus YDR334W, strain swr1, active compounds read low 0.994 | S. cerevisiae deletion strains, locus YDR335W, strain msn5, active compounds read low 0.993 | S. cerevisiae deletion strains, locus YDR388W, active compounds read low 0.979 | S. cerevisiae deletion strains, locus YDR392W, strain spt3, active compounds read low 0.944 | S. cerevisiae deletion strains, locus YDR502C, strain sam2, active compounds read low 1 | S. cerevisiae deletion strains, locus YEL003W, strain gim4, active compounds read low 1.01 | S. cerevisiae deletion strains, locus YEL037C, strain rad23, active compounds read low 0.994 | S. cerevisiae deletion strains, locus YEL061C, strain CIN8 (second series), active compounds read low 0.995 | S. cerevisiae deletion strains, locus YEL061C, strain CIN8, active compounds read low 1 | S. cerevisiae deletion strains, locus YER015W, strain faa2, active compounds read low 0.996 | S. cerevisiae deletion strains, locus YER016W, strain bim1, active compounds read low 0.989 | S. cerevisiae deletion strains, locus YER110C, active compounds read low 0.982 | S. cerevisiae deletion strains, locus YER111C, strain swi4, active compounds read low 0.999 | S. cerevisiae deletion strains, locus YER155C, strain BEM2 (second series), active compounds read low 1.01 | S. cerevisiae deletion strains, locus YER155C, strain BEM2, active compounds read low 1.01 | S. cerevisiae deletion strains, locus YER167W, strain BCK2, active compounds read low 1.01 | S. cerevisiae deletion strains, locus YFR010W, strain ubp6, active compounds read low 1.01 | S. cerevisiae deletion strains, locus YGL078C, strain dbp3, active compounds read low 1.02 | S. cerevisiae deletion strains, locus YGL086W, strain mad1, active compounds read low 1.01 | S. cerevisiae deletion strains, locus YGL167C, strain pmr1, active compounds read low 0.993 | S. cerevisiae deletion strains, locus YGL173C, strain kem1, active compounds read low 0.978 | S. cerevisiae deletion strains, locus YGL227W, strain vid30, active compounds read low 0.984 | S. cerevisiae deletion strains, locus YGL240W, strain doc1, active compounds read low 1.01 | S. cerevisiae deletion strains, locus YGL248W, strain PDE1, active compounds read low 0.987 | S. cerevisiae deletion strains, locus YGL253W, strain hxk2, active compounds read low 0.993 | S. cerevisiae deletion strains, locus YGR135W, strain pre9, active compounds read low 0.984 | S. cerevisiae deletion strains, locus YGR252W, strain gcn5, active compounds read low 1.07 | S. cerevisiae deletion strains, locus YHR013C, strain ard1, active compounds read low 0.994 | S. cerevisiae deletion strains, locus YHR027C, strain rpn1, active compounds read low 0.994 | S. cerevisiae deletion strains, locus YHR030C, strain SLT2, active compounds read low 1 | S. cerevisiae deletion strains, locus YHR079C, strain IRE1 (second series), active compounds read low 0.991 | S. cerevisiae deletion strains, locus YHR094C, strain hxt1, active compounds read low 0.975 | S. cerevisiae deletion strains, locus YHR129C, strain ARP1, active compounds read low 0.999 | S. cerevisiae deletion strains, locus YHR142W, strain chs7, active compounds read low 0.979 | S. cerevisiae deletion strains, locus YHR200W, strain rpn10, active compounds read low 0.985 | S. cerevisiae deletion strains, locus YIL066C, strain RNR3, active compounds read low 1 | S. cerevisiae deletion strains, locus YIL073C, strain SPO22, active compounds read low 1.03 | S. cerevisiae deletion strains, locus YIL125W, strain kgd1, active compounds read low 1.01 | S. cerevisiae deletion strains, locus YIR030C, strain dcg1, active compounds read low 0.989 | S. cerevisiae deletion strains, locus YJL092W, strain hpr5, active compounds read low 0.99 | S. cerevisiae deletion strains, locus YJL095W, strain BCK1 (second series), active compounds read low 0.982 | S. cerevisiae deletion strains, locus YJL095W, strain BCK1, active compounds read low 1.01 | S. cerevisiae deletion strains, locus YJL115W, strain asf1, active compounds read low 0.981 | S. cerevisiae deletion strains, locus YJL129C, strain trk1, active compounds read low 0.989 | S. cerevisiae deletion strains, locus YJL134W, strain LCB3, active compounds read low 1.01 | S. cerevisiae deletion strains, locus YJL154C, strain vps35, active compounds read low 0.999 | S. cerevisiae deletion strains, locus YJL164C, strain tpk1, active compounds read low 1 | S. cerevisiae deletion strains, locus YJL166W, strain qcr8, active compounds read low 0.998 | S. cerevisiae deletion strains, locus YJL168C, strain set2, active compounds read low 0.976 | S. cerevisiae deletion strains, locus YJL187C, strain SWE1 (second series), active compounds read low 1.01 | S. cerevisiae deletion strains, locus YJL187C, strain SWE1, active compounds read low 0.991 | S. cerevisiae deletion strains, locus YJR043C, strain POL32, active compounds read low 1.01 | S. cerevisiae deletion strains, locus YJR075W, strain HOC1, active compounds read low 1 | S. cerevisiae deletion strains, locus YKL009W, strain mrt4, active compounds read low 1.04 | S. cerevisiae deletion strains, locus YKL068W, active compounds read low 1 | S. cerevisiae deletion strains, locus YKL085W, strain MDH1 (second series), active compounds read low 1 | S. cerevisiae deletion strains, locus YKL085W, strain MDH1, active compounds read low 1 | S. cerevisiae deletion strains, locus YKL160W, strain elf1, active compounds read low 0.996 | S. cerevisiae deletion strains, locus YKR001C, strain vps1, active compounds read low 1.03 | S. cerevisiae deletion strains, locus YKR026C, strain gcn3, active compounds read low 0.994 | S. cerevisiae deletion strains, locus YKR091W, strain srl3, active compounds read low 0.994 | S. cerevisiae deletion strains, locus YLL001W, strain dnm1, active compounds read low 0.984 | S. cerevisiae deletion strains, locus YLL026W, active compounds read low 1 | S. cerevisiae deletion strains, locus YLL041C, strain sdh2, active compounds read low 0.993 | S. cerevisiae deletion strains, locus YLR027C, strain aat2, active compounds read low 1 | S. cerevisiae deletion strains, locus YLR039C, strain RIC1, active compounds read low 1.03 | S. cerevisiae deletion strains, locus YLR058C, strain SHM2, active compounds read low 0.999 | S. cerevisiae deletion strains, locus YLR102C, strain apc9, active compounds read low 0.975 | S. cerevisiae deletion strains, locus YLR221C, strain rsa3, active compounds read low 0.983 | S. cerevisiae deletion strains, locus YLR258W, strain gsy2, active compounds read low 1.01 | S. cerevisiae deletion strains, locus YLR262C, strain YPT6 (second series), active compounds read low 0.996 | S. cerevisiae deletion strains, locus YLR262C, strain YPT6, active compounds read low 1.02 | S. cerevisiae deletion strains, locus YLR268W, strain sec22, active compounds read low 1.02 | S. cerevisiae deletion strains, locus YLR320W, strain mms22, active compounds read low 0.991 | S. cerevisiae deletion strains, locus YLR330W, strain CHS5, active compounds read low 1 | S. cerevisiae deletion strains, locus YLR342W, strain FKS1 (second series), active compounds read low 1.03 | S. cerevisiae deletion strains, locus YLR342W, strain FKS1, active compounds read low 0.993 | S. cerevisiae deletion strains, locus YLR357W, strain rsc2, active compounds read low 0.983 | S. cerevisiae deletion strains, locus YLR370C, strain arc18, active compounds read low 0.994 | S. cerevisiae deletion strains, locus YLR371W, strain rom2, active compounds read low 0.977 | S. cerevisiae deletion strains, locus YLR384C, strain iki3, active compounds read low 0.971 | S. cerevisiae deletion strains, locus YLR418C, strain cdc73, active compounds read low 1.02 | S. cerevisiae deletion strains, locus YML016C, strain PPZ1, active compounds read low 1 | S. cerevisiae deletion strains, locus YML032C, strain rad52, active compounds read low 0.985 | S. cerevisiae deletion strains, locus YML120C, strain ndi1, active compounds read low 0.997 | S. cerevisiae deletion strains, locus YML124C, strain tub3, active compounds read low 0.988 | S. cerevisiae deletion strains, locus YMR058W, strain fet3, active compounds read low 1 | S. cerevisiae deletion strains, locus YMR078C, strain ctf18, active compounds read low 0.988 | S. cerevisiae deletion strains, locus YMR125W, strain sto1, active compounds read low 0.997 | S. cerevisiae deletion strains, locus YMR129W, active compounds read low 0.989 | S. cerevisiae deletion strains, locus YMR205C, strain PFK2, active compounds read low 0.993 | S. cerevisiae deletion strains, locus YMR223W, strain ubp8, active compounds read low 0.983 | S. cerevisiae deletion strains, locus YMR231W, strain pep5, active compounds read low 1 | S. cerevisiae deletion strains, locus YMR307W, strain GAS1, active compounds read low 1.07 | S. cerevisiae deletion strains, locus YNL067W, strain RPL9B, active compounds read low 1.01 | S. cerevisiae deletion strains, locus YNL071W, strain lat1, active compounds read low 0.994 | S. cerevisiae deletion strains, locus YNL128W, strain TEP1, active compounds read low 1.04 | S. cerevisiae deletion strains, locus YNL209W, strain ssb2, active compounds read low 0.997 | S. cerevisiae deletion strains, locus YNL233W, strain BNI4, active compounds read low 1.01 | S. cerevisiae deletion strains, locus YNL248C, strain rpa49, active compounds read low 1.01 | S. cerevisiae deletion strains, locus YNL250W, strain rad50, active compounds read low 1 | S. cerevisiae deletion strains, locus YNL271C, strain bni1, active compounds read low 1.01 | S. cerevisiae deletion strains, locus YNL298W, strain CLA4, active compounds read low 1.01 | S. cerevisiae deletion strains, locus YNL307C, strain MCK1, active compounds read low 0.985 | S. cerevisiae deletion strains, locus YNL322C, strain KRE1 (second series), active compounds read low 0.983 | S. cerevisiae deletion strains, locus YNR049C, strain mso1, active compounds read low 0.993 | S. cerevisiae deletion strains, locus YNR052C, strain pop2, active compounds read low 0.975 | S. cerevisiae deletion strains, locus YOL006C, strain TOP1, active compounds read low 1.05 | S. cerevisiae deletion strains, locus YOL012C, strain htz1 0.955 | S. cerevisiae deletion strains, locus YOL147C, strain pex11, active compounds read low 0.982 | S. cerevisiae deletion strains, locus YOR001W, strain rrp6, active compounds read low 1.01 | S. cerevisiae deletion strains, locus YOR061W, strain CKA2, active compounds read low 1.01 | S. cerevisiae deletion strains, locus YOR069W, strain VPS5, active compounds read low 1.01 | S. cerevisiae deletion strains, locus YOR070C, strain gyp1, active compounds read low 0.987 | S. cerevisiae deletion strains, locus YOR080W, strain dia2, active compounds read low 0.996 | S. cerevisiae deletion strains, locus YOR083W, strain WHI5, active compounds read low 0.98 | S. cerevisiae deletion strains, locus YOR106W, strain vam3, active compounds read low 1.01 | S. cerevisiae deletion strains, locus YOR136W, strain idh2, active compounds read low 0.995 | S. cerevisiae deletion strains, locus YOR144C, strain elg1, active compounds read low 0.99 | S. cerevisiae deletion strains, locus YOR184W, strain ser1, active compounds read low 0.998 | S. cerevisiae deletion strains, locus YOR265W, strain rbl2, active compounds read low 1 | S. cerevisiae deletion strains, locus YOR270C, strain vph1, active compounds read low 0.968 | S. cerevisiae deletion strains, locus YOR290C, strain snf2, active compounds read low 0.974 | S. cerevisiae deletion strains, locus YOR316C, strain cot1, active compounds read low 0.977 | S. cerevisiae deletion strains, locus YPL051W, strain arl3, active compounds read low 1 | S. cerevisiae deletion strains, locus YPL078C, strain atp4, active compounds read low 0.995 | S. cerevisiae deletion strains, locus YPL106C, strain sse1, active compounds read low 0.978 | S. cerevisiae deletion strains, locus YPL240C, strain hsp82, active compounds read low 0.993 | S. cerevisiae deletion strains, locus YPL241C, strain CIN2, active compounds read low 1 | S. cerevisiae deletion strains, locus YPR119W, strain clb2, active compounds read low 0.982 | S. cerevisiae deletion strains, locus YPR141C, strain kar3, active compounds read low 0.993 | S. cerevisiae deletion strains, locus YPR163C, strain tif3, active compounds read low 0.981 | S. cerevisiae deletion strains, locus YPR167C, strain met16, active compounds read low 0.984 | S. cerevisiae deletion strains, strain wtn01, active compounds read low 1.05 | S. cerevisiae strains, strain wild type, active compounds read low 1.01
